According to PubChem BioAssay:

The compounds below were run against Calmodulin-1 (Homo sapiens) (UniProt P0DP23) (assay: small molecules binding calmodulin-1 with EGTA – biochemical, small-molecule microarray, Cy5-labelled CALM1, profiling panel (AID 1111;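 further: labelled calmodulin applied in Tris saline Tween buffer holding calcium plus EGTA and DTT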)). Settings: Cy5-CALM1 binding fluorescence, higher = more signal.

SMILES	composite z-score
CC(CO)N1C(=O)[C@@H]2C3C(=O)OCCC/C=C\[C@H]3OC23C=CCN(C(C)(C)C)C(=O)[C@@H]13 (stereo not given in full)	-0.565
CN1C(=O)C2C=CC(C(O)c3ccccc3)N(N(c3ccccc3)c3ccccc3)C2C1=O (stereo not given)	-0.315
C=CCOC(=O)[C@H]1[C@@H]2C(=O)O[C@@H](c3ccccc3)[C@@H](c3ccccc3)N2[C@@H](c2ccc(OCCOC(=O)[C@@H]3C[C@@H]4C(=O)N[C@@H](CCCCNC(C)=O)C(=O)N4[C@@H]3c3ccc(O)cc3)cc2)[C@]12C(=O)Nc1ccccc12	1.72
C[C@H]1C2[C@H](Cc3ccccc3)NC(=O)[C@]23C(=O)N[C@H](Cc2ccccc2)C(=O)N2CCC[C@H]2C(=O)NC/C=C\C/C=C/C3[C@@H]2O[C@]12C (stereo not given in full)	-0.404
CC(C)C(O)C1C=CC2C(=O)NC(=O)C2N1Nc1ccc(Cl)cc1Cl (stereo not given)	1.5
COC(=O)C(CC#Cc1ccc2c(c1)[C@]1(C(=O)N2)[C@H](C(=O)Nc2nc3ccccc3s2)[C@H]2C(=O)O[C@H](c3ccccc3)[C@H](c3ccccc3)N2[C@@H]1c1ccc(O)cc1)C(=O)OC	0.728
CC(C)C(O)C1C=CC2C(=O)N(c3ccccc3)C(=O)C2N1Nc1ccc([N+](=O)[O-])cc1 (stereo not given)	0.594
CC(C)C[C@@H]1NC(=O)[C@@H]2C[C@H](C(=O)NCc3ccc(F)cc3)[C@H](c3cccc(OCCO)c3)N2C1=O	0.217
CCCC[C@H]1OB(O)C[C@H]2C1=C(COC)C[C@H]1C(=O)N(C)C(=O)[C@H]12	0.223
COCCOC(=O)N1C(=O)[C@@]2(c3cc(C#Cc4ccc(OC)cc4)ccc31)[C@H](c1ccccc1OCCO)N1[C@H](c3ccccc3)[C@H](c3ccccc3)OC(=O)[C@H]1[C@@H]2C(=O)NC[C@H](O)c1ccccc1	1.03
CCOC(=O)C[C@H]1[C@H](OC(=O)c2ccc(C(=O)c3ccccc3)cc2)[C@@H](NC(=O)c2ccccc2)c2cc(OCCCO)ccc2N1C(=O)c1ccc2ccccc2n1	1.61
O=C(c1ccccc1)N1C(=O)[C@@]2(Cc3ccccc31)N=C(c1ccc(OCCCO)cc1)O[C@H]2c1ccccc1	0.661
Cc1ccc(N2C(=O)c3ccccc3[C@@H](C(=O)NC3CC3)[C@@H]2c2ccc(CO)cc2)nc1	-1.35
[N-]=[N+]=Nc1ccccc1[C@@H]1OC(c2ccc(OCCCO)cc2)=N[C@]1(CCS(=O)(=O)c1ccccc1)C(N)=O	0.925
COC(=O)C(CC#Cc1ccc2c(c1)[C@]1(C(=O)N2)[C@H](C(=O)Nc2nc3ccccc3s2)[C@H]2C(=O)O[C@H](c3ccccc3)[C@H](c3ccccc3)N2[C@@H]1c1ccccc1OCCO)C(=O)OC	1.42
CCOC(=O)C[C@H]1[C@H](OC(=O)c2ccc(C(=O)c3ccccc3)cc2)[C@@H](NC(=O)CC(C)C)c2cc(OCCCO)ccc2N1C(=O)c1ccc2ccccc2n1	0.711
C=CC[C@]1(C(=O)NCc2ccccc2)N=C(c2ccc(OCCCO)cc2)O[C@H]1c1ccccc1N=[N+]=[N-]	1.96
OCCCC1=CC(c2cccs2)N(Cc2cc3c(cc2Br)OCO3)CC1 (stereo not given)	0.0466
COc1ccc(C#Cc2ccc3c(c2)[C@]2(C(=O)N3)[C@H](C(=O)Nc3nc4ccccc4s3)[C@H]3C(=O)O[C@H](c4ccccc4)[C@H](c4ccccc4)N3[C@@H]2c2ccc(O)cc2)cc1	1.7
NC(=O)[C@@H]1[C@H]2C(=O)O[C@H](c3ccccc3)[C@H](c3ccccc3)N2[C@H](c2ccc(O)cc2)[C@@]12C(=O)Nc1ccccc12	-0.395
CCCCC(CC)C(O)C1C=CC2C(=O)N(Cc3ccccc3)C(=O)C2N1n1cnnc1 (stereo not given)	-0.0327
O=C1O[C@H](c2ccccc2)[C@H](c2ccccc2)N2[C@H]1[C@@H](C(=O)N1CCCCCCC1)[C@]1(C(=O)Nc3ccc(C#CCCO)cc31)[C@H]2c1ccccc1OCCO	3.03
C=CCNC(=O)[C@H]1[C@@H]2C(=O)O[C@@H](c3ccccc3)[C@@H](c3ccccc3)N2[C@@H](c2ccccc2OCCO)[C@]12C(=O)Nc1ccc(C#CCCO)cc12	-0.231
COc1ccc(C#Cc2ccc3c(c2)[C@]2(C(=O)N3)[C@H](c3ccccc3OCCO)N3[C@H](c4ccccc4)[C@H](c4ccccc4)OC(=O)[C@H]3[C@@H]2C(=O)Nc2nc3ccccc3s2)cc1	0.844
CN1C(=O)C2C=CC(C(O)C3CC=CCC3)N(N(c3ccccc3)c3ccccc3)C2C1=O (stereo not given)	-0.549
